A short description of assay [1]: A549 cell viability effects, profiling panel, calcein-AM fluorescence, 48 h, basal (AID 1162). Further: test concentration not given here. The following applies: higher = more signal.
Assay [2] is described as follows: adipocyte viability effects, profiling panel, cell-based, 3T3-L1 adipocytes, calcein-AM fluorescence, 48 h, basal (AID 1163). Further: test concentration not given here. The following applies: 3T3-L1 adipocytes viability, higher = more signal.
A short description of assay [3]: HepG2 cell viability effects, profiling panel, calcein-AM fluorescence, 48 h, basal (AID 1164). Further: test concentration not given here. The following applies: higher = more signal.
A short description of assay [4]: MM1S cell viability effects, profiling panel, calcein-AM fluorescence, 48 h, basal (AID 1165).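 Further: viability of MM1S multiple myeloma cells under basal unstimulated conditions; test concentration not given here.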 The following applies: higher = more signal.
A short description of assay [5]: basal RPMI8226 viability, no added stimulus, profiling panel, cell-based, calcein-AM fluorescence, 48 h, PK04 Diversity Set (AID 1166).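 Further: cells grown under basal conditions without added stimulus; test concentration not given here.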 The following applies: RPMI8226 myeloma viability, higher = more signal.
The nature of assay [6]: basal HepG2 mitochondrial membrane potential changes, profiling panel, cell-based, JC-1 fluorescence, 24 h, 100 nL compound (AID 1167). Further: test concentration not given here. Conditions: higher = more signal.
The nature of assay [7]: basal 3T3-L1 adipocyte mitochondrial potential changes, profiling panel, cell-based, JC-1 fluorescence, 3T3-L1 adipocytes, 24 h, 100 nL compound (AID 1168). Further: test concentration not given here. Conditions: JC-1 mitochondrial fluorescence, higher = more signal, called active from +8 up or from −8 down.
Assay [8] can be described thus: basal RPMI8226 mitochondrial membrane potential changes, profiling panel, cell-based, JC-1 fluorescence, 24 h, 100 nL compound (AID 1169). Further: test concentration not given here. The following applies: RPMI8226 myeloma, JC-1 mitochondrial potential fluorescence, higher = more signal.
Assay [9] can be described thus: basal MM1S mitochondrial membrane potential changes, profiling panel, cell-based, JC-1 fluorescence, 24 h, 100 nL compound (AID 1170). Further: test concentration not given here. Conditions: higher = more signal.
Assay [10] in a line: A549 lung cancer cell viability effects, profiling panel, resazurin fluorescence, 24 h, PK04 Diversity Set (AID 1171). Further: test concentration not given here. Conditions: higher = more signal, called active from +8 up or from −8 down.
Assay [11] in a line: HepG2 liver cancer cell viability effects, profiling panel, resazurin fluorescence, 24 h, PK04 Diversity Set (AID 1172). Further: test concentration not given here. The following applies: higher = more signal.
Assay [12] in a line: basal S. cerevisiae growth modulation, no modifier, primary screen, OD600, strain BY4716, 24 h, basal condition (AID 1173). The following applies: OD600, 24 h, higher = more signal, called active from +8 up or from −8 down.
Assay [13] in a line: MM1S myeloma cell viability, profiling panel, resazurin fluorescence, basal, 24 h, PK04 Diversity Set (AID 1174). Further: test concentration not given here. Conditions: higher = more signal, called active from +8 up or from −8 down.
The target of assay [14] is Dihydroorotate dehydrogenase (quinone), mitochondrial (Plasmodium falciparum (isolate 3D7)) (UniProt Q08210). Put plainly: PfDHODH enzyme inhibitors, primary screen, biochemical, C-terminal His tag, absorbance 600 nm (AID 1175).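 Further: recombinant parasite enzyme with a five histidine tag at its C terminus; test concentration not given here.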 The following applies: DCIP absorbance 600 nm, higher = more signal, called active from +8 up or from −8 down.
Assay [15] in a line: P. aeruginosa biofilm formation inhibitors, primary screen, strain PAO1, LB-PBS medium, absorbance 600 nm (AID 1176). Further: test concentration not given here. The following applies: P. aeruginosa PAO1 growth/biofilm, A600, 12 h; higher = more signal.
Assay [16] can be described thus: S. cerevisiae RM11-1a growth modifiers, primary screen, strain RM11-1a, OD600, basal, 24 h (AID 1177).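 Further: cultures grown under basal conditions with no added stressor; test concentration not given here.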 The following applies: OD600, 24 h, higher = more signal, called active from +8 up or from −8 down.
A short description of assay [17]: E. coli acrAB mutant growth effects, primary screen, E. coli filamentation inducers, strain DRC39, OD650, 24 h (AID 1178).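 Further: growth measured as culture turbidity by optical density at 650 nm; test concentration not given here.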 The following applies: higher = more signal, called active from +8 up or from −8 down.
Assay [18] can be described thus: E. coli acrAB mutant growth effects, primary screen, E. coli filamentation inducers, strain DRC39, OD650, 48 h (AID 1179).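 Further: screen aims at cell division blockers that make cells filament.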 The following applies: E. coli DRC39 delta-acrAB growth, higher = more signal, called active from +8 up or from −8 down.
Assay [19] in a line: RPMI8226 myeloma cell viability, profiling panel, resazurin fluorescence, basal, 24 h, PK04 Diversity Set (AID 1180).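 Further: RPMI8826 multiple myeloma cell line at 5000 cells per well; test concentration not given here.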 The following applies: higher = more signal.
Assay [20] concerns the target E3 ubiquitin-protein ligase XIAP (Homo sapiens) (UniProt P98170). The experiment in a line: XIAP binders, primary screen, biophysical, small-molecule microarray, fluorescence 635 nm (AID 1181).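 Further: score merges 667 nm emission and signal to noise over triplicate slides.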 The following applies: small-molecule microarray binding, higher = more signal.

Active and inactive are the calls of the source. Unless noted, how the calls were made is not given here.

Sequence of Dihydroorotate dehydrogenase (quinone), mitochondrial (Plasmodium falciparum (isolate 3D7)) (Q08210 whole entry, looked up): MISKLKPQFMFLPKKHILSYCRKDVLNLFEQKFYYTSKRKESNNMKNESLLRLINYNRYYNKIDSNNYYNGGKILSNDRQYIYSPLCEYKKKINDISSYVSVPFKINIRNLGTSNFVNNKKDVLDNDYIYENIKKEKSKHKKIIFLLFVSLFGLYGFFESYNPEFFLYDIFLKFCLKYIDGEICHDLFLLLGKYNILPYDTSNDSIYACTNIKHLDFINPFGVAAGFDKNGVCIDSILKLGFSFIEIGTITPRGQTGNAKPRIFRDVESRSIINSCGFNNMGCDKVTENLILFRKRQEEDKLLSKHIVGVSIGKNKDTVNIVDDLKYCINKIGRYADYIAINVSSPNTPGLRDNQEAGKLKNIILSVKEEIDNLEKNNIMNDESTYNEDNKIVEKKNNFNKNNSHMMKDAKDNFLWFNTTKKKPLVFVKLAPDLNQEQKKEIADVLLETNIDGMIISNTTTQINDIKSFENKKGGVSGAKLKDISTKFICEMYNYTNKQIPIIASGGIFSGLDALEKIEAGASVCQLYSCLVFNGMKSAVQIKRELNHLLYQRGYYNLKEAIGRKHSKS
Sequence of E3 ubiquitin-protein ligase XIAP (Homo sapiens) (P98170 whole entry, looked up): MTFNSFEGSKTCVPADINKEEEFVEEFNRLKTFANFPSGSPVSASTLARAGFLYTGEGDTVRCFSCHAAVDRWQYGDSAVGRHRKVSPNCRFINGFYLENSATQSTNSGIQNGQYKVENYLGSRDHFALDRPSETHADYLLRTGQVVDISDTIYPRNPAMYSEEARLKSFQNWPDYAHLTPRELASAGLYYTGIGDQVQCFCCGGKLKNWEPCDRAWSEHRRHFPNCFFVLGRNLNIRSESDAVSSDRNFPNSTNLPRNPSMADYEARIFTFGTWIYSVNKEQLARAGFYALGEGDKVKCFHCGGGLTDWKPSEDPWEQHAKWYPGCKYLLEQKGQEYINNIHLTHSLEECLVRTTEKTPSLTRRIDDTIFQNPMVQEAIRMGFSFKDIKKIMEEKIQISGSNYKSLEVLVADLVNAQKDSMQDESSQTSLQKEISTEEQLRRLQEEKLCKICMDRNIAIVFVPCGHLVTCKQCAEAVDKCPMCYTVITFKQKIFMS

Take `O=C1C2C=CC(C(O)c3ccco3)N(Nc3ccccc3F)C2C(=O)N1c1ccccc1` (stereo not given): the z-score is -0.356 in [1]; -0.912 in assay [2]; -0.0718 in assay [3]; -0.142 in [4]; 0.243 in assay [5]; -1.27 in assay [6]. Moreover, the z-score was -0.346 (inactive) in assay [7]; -0.201 in assay [8]; 0.128 in [9]; 0.279 (inactive) in assay [10]; 0.162 in [11]; -0.258 (inactive) in assay [12]. The z-score in [13] was -0.936 (inactive); in assay [15], 1.04 (inactive); in assay [16] it was 0.101 (inactive); in [17], -0.887 (inactive); in assay [18], -0.921 (inactive); in assay [19], -0.684. The composite z-score in [14] is 0.334 (inactive); in [20], 0.318.
For the molecule `Cc1ccc(S[C@]2(C(=O)NCc3ccccc3)CC(=O)N(C3CCCCC3)[C@@H]2c2ccc(CO)cc2I)cc1`, the z-score in [1] was -0.0709; in [2], 0.183; in assay [3], 0.398; in assay [4], -1.93; in [5] it was -3.39; in assay [6], 0.521. Besides, the z-score was 0.97 (inactive) in [7]; -0.464 in assay [8]; -1.62 in [9]; -0.99 (inactive) in [10]; -0.636 in [11]; -0.799 (inactive) in [12]. Further, the z-score in [13] is -1.82 (inactive); in assay [15] it was 0.82 (inactive); in [16], -0.505 (inactive); in assay [17] it was 0.509 (inactive); in assay [18], 0.323 (inactive); in assay [19] it was -2.24. The composite z-score in assay [14] was -0.11 (inactive); in [20], -0.0095.
Consider `C=CCC(OC(C)=O)[C@@H]1[C@@H](N(Cc2ccc(-c3cccc(C(F)(F)F)c3)o2)C(=O)c2ccc(-c3ccccc3)cc2)c2cc(OCCCO)ccc2N1C(=O)Cc1ccc2ccccc2c1` (stereo not given in full), for which the z-score in assay [1] is -0.713; in assay [2] it was 1.22; in [3], 0.374; in assay [4], 0.502; in assay [5], -1.15; in assay [6], 1.66. Besides, the z-score is 0.437 (inactive) in assay [7]; -0.807 in [8]; 0.0299 in [9]; 0.378 (inactive) in [10]; 0.0839 in assay [11]; 0.915 (inactive) in assay [12]. In addition, the z-score in assay [13] is -0.115 (inactive); in assay [15], 0.338 (inactive); in [16], 0.805 (inactive); in [17], 0.0952 (inactive); in assay [18], 0.119 (inactive); in assay [19], 0.322. Moreover, the composite z-score in [14] was 0.306 (inactive); in [20], -0.17.
On to `CC(C)C(CO)N1C(=O)[C@@H]2C3C(=O)OCCC/C=C\[C@H]3OC23C=CCN(Cn2nnc4ccccc42)C(=O)[C@@H]13` (stereo not given in full), for which the z-score in assay [1] is 0.225; in [2], 0.0251; in assay [3] it was 0.0343; in assay [4], 1; in assay [5], -0.224; in [6] it was -0.45. For the same molecule, the z-score in assay [7] was -0.529 (inactive); in assay [8] it was -0.0779; in [9], -0.165; in assay [10], 0.173 (inactive); in [11], 0.658; in [12] it was -0.133 (inactive). Further, the z-score in [13] was 0.184 (inactive); in [15], 0.233 (inactive); in assay [16], -0.0374 (inactive); in [17] it was 0.246 (inactive); in assay [18] it was 0.118 (inactive); in assay [19], 0.37. Also, the composite z-score in [14] was -1.09 (inactive); in assay [20], -0.0367.
For `Cc1ccc(S[C@]2(C(=O)NCC(F)(F)F)CC(=O)N(Cc3cc(C(F)(F)F)cc(C(F)(F)F)c3)[C@@H]2c2ccc(CO)cc2I)cc1`, the z-score in assay [1] is -0.369; in assay [2], -0.37; in assay [3], -0.548; in assay [4], -2.27; in assay [5], -2.64; in assay [6], -0.812. For the same molecule, the z-score in [7] is -0.792 (inactive); in [8] it was -0.366; in assay [9], -0.852; in assay [10], 1.19 (inactive); in assay [11], 1.02; in [12], -3.16 (inactive). Also, the z-score in assay [13] was -1.99 (inactive); in assay [15], -0.522 (inactive); in assay [16] it was -0.974 (inactive); in assay [17] it was -0.301 (inactive); in assay [18] it was -0.0582 (inactive); in assay [19] it was -2.03. Moreover, the composite z-score in [14] is -0.845 (inactive); in [20], -0.325.
On to `COC(=O)[C@@H]1N=C(c2ccc(OCCCO)cc2)O[C@@H]1c1ccccc1`, for which the z-score in assay [1] is 0.623; in [2], 0.469; in [3], -0.677; in assay [4] it was 0.565; in assay [5], 0.474; in [6] it was -0.659. In addition, the z-score was -0.652 (inactive) in [7]; 0.278 in assay [8]; -0.241 in assay [9]; 0.331 (inactive) in assay [10]; 1.64 in [11]; -2.99 (inactive) in assay [12]. The z-score was 1.09 (inactive) in assay [13]; -0.484 (inactive) in assay [15]; -0.763 (inactive) in assay [16]; 0.714 (inactive) in assay [17]; 0.129 (inactive) in [18]; 1.5 in [19]. Further, the composite z-score in assay [14] was -0.103 (inactive); in assay [20], 0.761.
Turning to `O=C1C2C=CC(C(O)C3CC=CCC3)N(Nc3ccccc3)C2C(=O)N1c1ccccc1` (stereo not given), the z-score was -1.05 in [1]; -0.0629 in assay [2]; -1.2 in assay [3]; -1.13 in assay [4]; -1.14 in assay [5]; -2.47 in assay [6]. Also, the z-score in assay [7] was -0.858 (inactive); in [8] it was 0.173; in assay [9], -1.02; in assay [10], -0.728 (inactive); in assay [11], -0.868; in [12], -1.22 (inactive). Besides, the z-score in assay [13] is -1.57 (inactive); in assay [15], 1.18 (inactive); in [16], -0.197 (inactive); in assay [17], -0.572 (inactive); in [18], -0.658 (inactive); in [19], -1.12. The composite z-score in assay [14] is -0.558 (inactive); in assay [20], 0.251.
Turning to `COc1ccc(C#Cc2ccc3c(c2)[C@]2(C(=O)N3)[C@H](C(=O)O)[C@H]3C(=O)O[C@H](c4ccccc4)[C@H](c4ccccc4)N3[C@@H]2c2ccc(O)cc2)cc1`, the z-score was -0.483 in assay [1]; 1.65 in assay [2]; -0.176 in assay [3]; -2.61 in [4]; -3.91 in [5]; -3.99 in [6]. The z-score in assay [7] was -1.15 (inactive); in [8], -0.85; in assay [9], -0.623; in assay [10], 0.199 (inactive); in assay [11] it was -0.704; in assay [12], -1.07 (inactive). Moreover, the z-score in assay [13] is 0.239 (inactive); in [15] it was 0.381 (inactive); in assay [16], 0.128 (inactive); in assay [17] it was -0.0897 (inactive); in assay [18], -0.94 (inactive); in assay [19], -0.152. Besides, the composite z-score was -4.06 (inactive) in assay [14] and -0.209 in assay [20].
